TGFb SMAD3 inh = TGF-b pathway inhibition. HepG2 CAGA-GFP TGF-b/SMAD3 reporter, GFP fluorescence, 18 h; TGF-beta stimulated, 500 pg/mL final. Potency, µM (series often up to 46.1 µM), for the others: top-dose activity, negative = inhibition, most hits filed as inhibitors. hit rate 1.2% among 410,000. AID 588855; further: potency means the concentration at half of the fitted maximal effect; on the % scale 0 is the no-effect control and ±100 the full control effect; nearly all actives have a fitted effect of over 65% in size
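Using HEPG2 CAGA-GFP reporter cells at 1000 cells/well, we pinned test compounds, stimulated with recombinant TGF-beta (500 pg/mL final) and measured total well GFP after 18 h.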
TDP1 cell CPT = DT40-hTDP1 cell growth loss with CPT; chicken DT40 Tdp1-/-;hTDP1 cells + 20 nM CPT, ATP luminescence, 48 h; Potency, µM (titrated, usually from 46.2 µM), without a hit: at the highest dose activity change, negative = growth inhibition, actives largely listed as inhibitors; hit rate 12% among 420,000; AID 686979; further: potency means the concentration at half of the fitted maximal effect; on the % scale 0 is the no-effect control and ±100 the full control effect; nearly all actives have a fitted effect of over 55% in size
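Cell growth measured by CellTiter-Glo luminescence after a minimum 48 h, 37 C compound exposure with 20 nM CPT in Tdp1-knockout DT40 cells stably expressing hTDP1, seeded 400/well; qHTS titration format.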
TDP1 inh = TDP1 (human) enzyme inhibition; recombinant TDP1, AlphaScreen DNA substrate cleavage; Potency, µM (series often up to 130 µM), for inactives: top-dose activity change, negative = inhibition, actives largely listed as inhibitors; hit rate 0.28% among 350,000; further: potency means the concentration at half of the fitted maximal effect; on the % scale 0 is the no-effect control and ±100 the full control effect; nearly all actives have a fitted effect of over 40% in size
Target sequence (Q9NUW8 whole entry, looked up): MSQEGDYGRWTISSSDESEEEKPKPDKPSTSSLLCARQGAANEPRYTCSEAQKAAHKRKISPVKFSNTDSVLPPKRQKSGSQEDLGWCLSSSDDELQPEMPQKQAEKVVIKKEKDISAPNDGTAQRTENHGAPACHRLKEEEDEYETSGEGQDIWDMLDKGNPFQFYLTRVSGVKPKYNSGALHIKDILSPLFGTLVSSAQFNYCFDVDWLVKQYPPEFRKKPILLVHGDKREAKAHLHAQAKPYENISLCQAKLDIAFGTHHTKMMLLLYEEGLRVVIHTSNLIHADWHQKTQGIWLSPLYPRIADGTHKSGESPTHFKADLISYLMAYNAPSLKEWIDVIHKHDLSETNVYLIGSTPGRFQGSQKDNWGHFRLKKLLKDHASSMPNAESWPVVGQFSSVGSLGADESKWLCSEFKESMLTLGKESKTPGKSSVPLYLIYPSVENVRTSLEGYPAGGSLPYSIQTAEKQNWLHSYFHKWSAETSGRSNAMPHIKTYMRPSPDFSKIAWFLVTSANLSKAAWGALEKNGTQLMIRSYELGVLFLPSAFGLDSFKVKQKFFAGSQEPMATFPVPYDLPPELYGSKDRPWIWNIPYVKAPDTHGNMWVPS
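Compounds were preincubated with Tdp1 (1 nM final) for 15 min at room temperature before substrate (15 nM final) started a 5 min reaction; beads (10 ug/ml final) were then added for 10 min before AlphaScreen detection.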
HepG2 viability = kills HepG2 cells in TGF-b inhibitor counter-screen | HepG2 CAGA-GFP viability, ATP luminescence, 18 h | Potency, µM (top dose mostly 46.1 µM), for inactives: at the highest dose activity change, negative = cytotoxicity, actives largely listed as cytotoxic | hit rate 0.76% among 410,000 | AID 588856; further: potency means the concentration at half of the fitted maximal effect
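HepG2 CAGA-GFP cells (1000/well, DMEM with 1% FBS) received compound, then TGF-beta at 500 pg/mL final, and were incubated 18 hours at 37 degrees C. Viability was read by CellTiter-Glo luminescence. Media-only wells were set as complete cell-killing and DMSO as no toxicity.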
TDP1 cell noCPT = qHTS for Inhibitors of human tyrosyl-DNA phosphodiesterase 1 (TDP1): qHTS in cells in absence of CPT; DT40 Tdp1-/- hTDP1 cells, no CPT, ATP luminescence, 48 h; Potency, µM (doses to about 46.2 µM), inactives show at the highest dose activity change, negative = growth inhibition, usual class: inhibitors; hit rate 15% among 420,000; AID 686978, 2013; further: potency means the concentration at half of the fitted maximal effect; on the % scale 0 is the no-effect control and ±100 the full control effect; nearly all actives have a fitted effect of over 55% in size
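Luminescent ATP content (CellTiter-Glo) served as the growth readout. Knockout chicken DT40 cells expressing human TDP1 were exposed to compounds without camptothecin for a minimum 48 hr at 37 °C.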
IL-1B inflam inh = inhibitors of inflammasome signaling (IL-1 beta secretion); THP-1 LPS/ATP IL-1B secretion, AlphaLISA, 16 h; active compounds read low; activity change, % at 57.5 µM; hit rate 4.7% among 360,000; AID 743279; in the data active means activity change below about -50%; inconclusive means mostly about -30% to -49%; further: on the % scale 0 is the no-effect control and ±100 the full control effect
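Secreted IL-1B measured by AlphaLISA bead assay after 16 h compound exposure of THP-1 cells; compounds (final up to 57.5 uM) added 1 h before LPS (250 ng/mL) and ATP (1.25 mM) stimulation; lower signal means less secretion.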
Numbers without * were called inactive. Rows were chosen to be rich in hits. Some 18% of all compounds tested hit in one or more screens of this group. Unless noted, the call rests on the fitted dose curve; in most records, active means well fitted curve in the direction sought with a large enough effect; inconclusive means small, poorly fitted or top-dose-only effect, or another doubt; inactive means no such curve, though single readings can be large; an effect the other way counts as inactive or inconclusive.

`Cc1cccc(-c2nc3c4ccccc4nc(NCc4ccc(F)cc4)n3n2)c1` gave TGFb SMAD3 inh 3.0%, TDP1 cell CPT -3.8%, TDP1 inh 0.0%, HepG2 viability -15.2% and TDP1 cell noCPT -25.1%.
Screening c1ccc(COc2ncnc3c2ncn3CCCNC2CCN(Cc3ccccc3)CC2)cc1 returned TGFb SMAD3 inh 14.1µM*, TDP1 cell CPT 7.31µM*, HepG2 viability 15.8µM*, TDP1 cell noCPT 4.11µM* and IL-1B inflam inh inconclusive.
O=[N+]([O-])/C=C1\C=CC=CN1Cc1ccc(Cl)cc1 was read as TGFb SMAD3 inh 0.0%, TDP1 cell CPT inconclusive, HepG2 viability 4.4%, TDP1 cell noCPT 26.3% and IL-1B inflam inh 11.4.
Screening COc1ccc(CCC(=O)N2CCc3ccccc32)cc1 returned TGFb SMAD3 inh -26.6%, TDP1 cell CPT -12.4%, TDP1 inh 0.0%, HepG2 viability -8.6%, TDP1 cell noCPT inconclusive and IL-1B inflam inh -2.9.
O=C(c1ccccc1)N1CCCC(c2nc3c(nnn3Cc3ccc(F)cc3F)c(=O)[nH]2)C1 (centres undefined) was read as TGFb SMAD3 inh -15.5%, TDP1 cell CPT -3.3%, TDP1 inh -5.1%, HepG2 viability -14.8% and TDP1 cell noCPT inconclusive.
For CCOC(=O)c1cccc(Nc2cc(C)nc(C)n2)c1 the results were TGFb SMAD3 inh 14.0%, TDP1 cell CPT inconclusive, TDP1 inh 2.6%, HepG2 viability 1.8% and TDP1 cell noCPT 16.4µM*.
For COc1cccc(C(=O)NC(=S)Nc2ccccc2N2CCCC2)c1 the results were TGFb SMAD3 inh -1.8%, TDP1 cell CPT 23.1µM*, TDP1 inh 10.8%, HepG2 viability -16.3%, TDP1 cell noCPT inconclusive and IL-1B inflam inh 2.0.
`CCCCC(O)C(=O)Nc1cc(C(F)(F)F)ccc1Cl` (centres undefined) gave TDP1 inh -5.0%.
For COc1cc2c(cc1OC)C(C)N(C(=O)/C=C/c1cc(OC)c(OC)c(OC)c1)CC2 (centres undefined) the results were TGFb SMAD3 inh -12.6%, TDP1 cell CPT 14.6µM*, HepG2 viability -26.1%, TDP1 cell noCPT 8.2µM* and IL-1B inflam inh -22.2.
For CN(CCCNC(=O)c1cn(C)c2ccc(S(=O)(=O)N(C)C)cc2c1=O)c1ccccc1 the results were TGFb SMAD3 inh 4.8%, TDP1 cell CPT 18.4µM*, TDP1 inh 7.9%, HepG2 viability -6.2%, TDP1 cell noCPT inconclusive and IL-1B inflam inh 10.6.
`Cc1ccc(S(=O)(=O)N2CCN(C(=O)c3cc(S(=O)(=O)N4CCOCC4)ccc3Cl)CC2)c(C)c1` gave TGFb SMAD3 inh -26.7%, TDP1 cell CPT 18.4µM*, HepG2 viability -33.4%, TDP1 cell noCPT 16.4µM* and IL-1B inflam inh -13.0.
For O=C(CSc1ncc(-c2ccccc2)n1-c1ccccc1)NCc1ccco1 the results were TGFb SMAD3 inh -3.1%, TDP1 cell CPT inconclusive, TDP1 inh 9.8%, HepG2 viability -0.3%, TDP1 cell noCPT 16.4µM* and IL-1B inflam inh -1.6.
For CN(C1CCCCC1)S(=O)(=O)c1ccc2c(c1)c(=O)c(C(=O)N1CCN(c3ccccc3F)CC1)cn2C the results were TGFb SMAD3 inh 1.7%, TDP1 cell CPT 0.9%, TDP1 inh 0.0%, HepG2 viability 22.3% and TDP1 cell noCPT -0.1%.
CSc1ccc(-c2nc3cnccn3c2Nc2ccc3c(c2)OCO3)cc1 was read as TGFb SMAD3 inh 5.01µM*, TDP1 cell CPT inconclusive, TDP1 inh 11.6%, HepG2 viability -35.5%, TDP1 cell noCPT inconclusive and IL-1B inflam inh 86.4.
Screening CCCN(C(=O)c1cc2c(s1)CCC2)c1c(N)n(Cc2ccccc2)c(=O)[nH]c1=O returned TGFb SMAD3 inh 11.3%, TDP1 cell CPT 1.2%, HepG2 viability 0.7%, TDP1 cell noCPT 3.4% and IL-1B inflam inh 21.5.
For Cc1ccc(-c2cc(NC=O)c3ncc(-c4cnn(C)c4)n3c2)cc1 the results were TGFb SMAD3 inh 2.2%, TDP1 cell CPT 4.11µM*, HepG2 viability -30.0%, TDP1 cell noCPT 3.66µM* and IL-1B inflam inh -50.9*.
For Cc1ccc(Cl)cc1-n1c(=O)c2sc3ccccc3c2n(Cc2ccccc2)c1=O the results were TGFb SMAD3 inh -3.0%, TDP1 cell CPT 23.1µM*, TDP1 inh -9.0%, HepG2 viability 8.5% and TDP1 cell noCPT 5.8µM*.
Screening COc1cccc(C(=O)NC(=S)Nc2ccccc2N2CCCCC2)c1 returned TGFb SMAD3 inh inconclusive, TDP1 cell CPT inconclusive, TDP1 inh 7.1%, HepG2 viability -33.2%, TDP1 cell noCPT inconclusive and IL-1B inflam inh 13.7.
For COC(=O)[C@@]12C[C@@H](CC(=O)NCC34CC5CC(CC(C5)C3)C4)C(=O)N(Cc3cccc4ccccc34)C1=CCC(C)(C)C2 the results were TDP1 cell CPT inconclusive, TDP1 cell noCPT inconclusive and IL-1B inflam inh -21.0.
`CC(=O)N1CC(=O)N=C1SCC(=O)Nc1nc(C)c(-c2ccccc2)s1` gave TGFb SMAD3 inh -31.2%, TDP1 cell CPT 2.91µM*, TDP1 inh 7.5%, HepG2 viability -28.6%, TDP1 cell noCPT 3.26µM* and IL-1B inflam inh -76.7*.
`CCCCC(NC(C)=O)c1nc2ccccc2[nH]1` (centres undefined) gave TGFb SMAD3 inh -3.9%, TDP1 cell CPT 0.6%, TDP1 inh -3.3%, HepG2 viability -21.5%, TDP1 cell noCPT -6.1% and IL-1B inflam inh 15.6.
COCCNC(=O)C1CCCN(C(=O)c2cc(-c3cccs3)oc2C)CC1 (centres undefined) was read as TGFb SMAD3 inh 19.7%, TDP1 cell CPT -7.0%, HepG2 viability 15.7%, TDP1 cell noCPT -14.4% and IL-1B inflam inh -23.0.
`Cc1oc(-c2ccccc2Cl)nc1CS(=O)(=O)CC(=O)NC(C)CCc1ccccc1` (centres undefined) gave TGFb SMAD3 inh 10µM*, TDP1 cell CPT 16.4µM*, TDP1 inh 9.0%, HepG2 viability -14.0% and TDP1 cell noCPT inconclusive.
`N#CCCCN1C(=O)C(O)(CC(=O)c2ccc3c(c2)OCCO3)c2ccccc21` (centres undefined) gave TGFb SMAD3 inh -2.5%, TDP1 cell CPT inconclusive, TDP1 inh 1.0%, HepG2 viability -2.9%, TDP1 cell noCPT inconclusive and IL-1B inflam inh 12.1.
`CCN1C(=O)[C@H]2[C@@H](c3ccc(-c4ccccc4)cc3)N[C@@](Cc3ccccc3)(C(=O)OC)[C@H]2C1=O` gave TGFb SMAD3 inh 10.4%, TDP1 cell CPT inconclusive, TDP1 inh -6.7%, HepG2 viability -0.8%, TDP1 cell noCPT 18.4µM* and IL-1B inflam inh -53.3*.

Source: PubChem
